15 compounds from the supplement of paper PMC6522484 can be followed below.

The structures appear in SMILES notation. ± gives the standard deviation of the averaged measurements.

The subject of experiment [1] is DLD1. Briefly: cell viability (CellTiter-Glo) relative to plate median (fraction of plate median); higher = more viable cells. To be noted: 5 µM; treatment time 24 h; reporter: 7TFP. The gist of the method: (§1)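 On parallel plates, a Tecan F500 reader recorded either firefly luciferase or CellTiterGlo luminescence. The plates held colorectal cancer cells stably transduced with lentiviral TCF/Wnt firefly luciferase reporters (7TFP or TCF4/Wnt), seeded in 384-well format and treated 24 h later with library compounds at a final 5 µM for 24 h. Per-well signals were normalised to the plate median (webcellHTS2, additive, no log transformation), and two independent replicates were averaged.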
(In general: In ATP-based viability assays light output follows the ATP content of the culture.)

The subject of experiment [2] is HCT116. The experiment is described as above. Conditions: 5 µM; treatment time 24 h; reporter: TCF4/Wnt. The gist of the method: as §1
In experiment [3] the test system is SW480. Described as above. To be noted: 5 µM; treatment time 24 h; reporter: 7TFP. The method, boiled down: as §1
The test system of experiment [4] is DLD1. Put plainly: TCF/Wnt firefly luciferase reporter signal relative to plate median (fraction of plate median); higher = higher Wnt reporter signal. To be noted: 5 µM; treatment time 24 h; reporter: 7TFP. The gist of the method:
as §1
Background: A reporter such as luciferase makes a cellular process visible.

Experiment [5] relates to SW480. The experiment is described as above. To be noted: 5 µM; treatment time 24 h; reporter: 7TFP. The method, boiled down:
as §1

Consider `CC1Cc2ccccc2N1NC(=O)c1ccc(Cl)c(S(N)(=O)=O)c1` (stereo not given), for which the cell viability in experiment [1] was 1.01 ± 0.069; in experiment [2] it was 1.1 ± 0.028; in experiment [3] it was 1 ± 0.013. The “TCF/Wnt firefly luciferase reporter signal” value in experiment [4] came out at 0.967 ± 0.13; in experiment [5], 1.055 ± 0.0071.
`CC(C)(C)NCC(O)c1cc(O)cc(O)c1` (stereo not given): the values for the cell viability in experiment [1], in experiment [2] and in experiment [3] were 1.045 ± 0.0071, 1.02 ± 0.061 and 1.09 ± 0.028, respectively. For the same compound, the “TCF/Wnt firefly luciferase reporter signal” value in experiment [4] turned out to be 0.999 ± 0.03; in experiment [5] it was 1.03 ± 0.13.
For the compound `O=C(O)/C=C/C=C/c1ccccc1`, the cell viability in experiment [1] stood at 0.976 ± 0.16; in experiment [2], 0.9625 ± 0.0092; in experiment [3], 0.98 ± 0.0057. Besides, the “TCF/Wnt firefly luciferase reporter signal” value amounted to 0.906 ± 0.028 in experiment [4] and 0.729 ± 0.071 in experiment [5].
For `CN(C)c1nc(N(C)C)nc(N(C)C)n1`, in that order: 0.976 ± 0.076, 0.97 ± 0.057, 1.05, 1.03 ± 0.035 and 1.01 ± 0.09.
For `CC(C)NCC(O)COc1cccc2ccccc12` (stereo not given), in that order: 0.927 ± 0.16, 0.997 ± 0.047, 1.03 ± 0.044, 1.01 ± 0.044 and 0.9935 ± 0.0092.
With `COC1=CC(=O)c2c(O)c3c(c(O)c2C1=O)OC1(Oc2c(cc4cc(C)oc(=O)c4c2O)C2OC21)C3O` (stereo not given) [Griseorhodin A], the cell viability was determined as 1.09 ± 0.11 in experiment [1], 1.01 ± 0.04 in experiment [2] and 1.05 ± 0.021 in experiment [3]. For the same compound, the “TCF/Wnt firefly luciferase reporter signal” value was 0.925 ± 0.057 in experiment [4] and 1.01 ± 0.014 in experiment [5].
Consider `N[C@@H](CC(=O)N1CCn2c(nnc2C(F)(F)F)C1)Cc1cc(F)c(F)cc1F`, for which the values for the cell viability in experiment [1], in experiment [2] and in experiment [3] were 1.09 ± 0.042, 0.997 ± 0.061 and 0.963 ± 0.041, respectively. In addition, the “TCF/Wnt firefly luciferase reporter signal” value in experiment [4] stood at 0.95 ± 0.069; in experiment [5] it was 0.935 ± 0.081.
With `C[C@@](Cc1ccc(O)c(O)c1)(NN)C(=O)O`, the cell viability came out at 1.01 ± 0.015 in experiment [1], 0.981 ± 0.098 in experiment [2] and 1.02 ± 0.067 in experiment [3]. For the same compound, the figures for the “TCF/Wnt firefly luciferase reporter signal” value in experiment [4] and in experiment [5] were 0.8725 ± 0.005 and 0.95 ± 0.13, respectively.
As for `CC1COc2c(N3CCN(C)CC3)c(F)cc3c(=O)c(C(=O)O)cn1c23` (stereo not given), the cell viability stood at 0.995 ± 0.05 in experiment [1], 1.04 ± 0.16 in experiment [2] and 0.91 ± 0.0099 in experiment [3]. Besides, the “TCF/Wnt firefly luciferase reporter signal” value turned out to be 0.93 ± 0.075 in experiment [4] and 1.01 ± 0.088 in experiment [5].
On the same counts, the results for `CC(=O)O[C@@H]1C[C@@]2(C)C(CC[C@@H]2C(C)=O)C2CCC3=CC(=O)CC[C@]3(C)C21` (stereo not given in full) are 0.943 ± 0.019, 1.09 ± 0.042, 0.976 ± 0.024, 1.02 ± 0.031 and 0.965 ± 0.033.
With `O=C(O)CCCC[C@@H]1CCSS1` (racemic), the cell viability amounted to 1.06 ± 0.071 in experiment [1], 1.01 in experiment [2] and 0.986 ± 0.035 in experiment [3]. For the same compound, the figures for the “TCF/Wnt firefly luciferase reporter signal” value in experiment [4] and in experiment [5] were 0.856 ± 0.032 and 0.96 ± 0.023, respectively.
With `O=c1cc[nH]c(=S)[nH]1`, the figures for the cell viability in experiment [1], in experiment [2] and in experiment [3] were 1.03 ± 0.073, 1.04 ± 0.061 and 0.956 ± 0.076, respectively. Moreover, the “TCF/Wnt firefly luciferase reporter signal” value in experiment [4] was found to be 1.03 ± 0.014; in experiment [5], 1.02 ± 0.028.
With `CC12CC3CC(C)(C1)CC(N)(C3)C2`, the values for the cell viability in experiment [1], in experiment [2] and in experiment [3] were 1.06 ± 0.16, 1.05 ± 0.05 and 1.02 ± 0.014, respectively. The “TCF/Wnt firefly luciferase reporter signal” value in experiment [4] and in experiment [5] was 1.04 ± 0.064 each time.
`Cc1oncc1C(=O)Nc1ccc(C(F)(F)F)cc1`: the cell viability in experiment [1] was 1.05 ± 0.11; in experiment [2], 1.15; in experiment [3] it was 1.13 ± 0.071. For the same compound, the “TCF/Wnt firefly luciferase reporter signal” value in experiment [4] is 1.14 ± 0.05; in experiment [5] it was 1.05 ± 0.11.
As to `NCCCC[C@H](NC(=O)[C@H](Cc1ccc(O)cc1)NC(=O)[C@@H](N)CCCCN)C(=O)O`, the cell viability in experiment [1] came to 1.04 ± 0.064; in experiment [2], 0.967 ± 0.042; in experiment [3], 1.06 ± 0.035. Moreover, the “TCF/Wnt firefly luciferase reporter signal” value in experiment [4] is 1.05 ± 0.095; in experiment [5], 1.03.
